Laboratory results: PubChem BioAssay (NCI)
Compounds without any hit were thinned out: in the full panel of roughly 83,000, 20% have a hit.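 Results are percent growth after 48 hours of single-concentration exposure. 100 means growth as in untreated cells, lower positive values show inhibition; negative values down to -100 show cell death.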 Active and inactive are the calls of the source. How the source made its calls: active means growth percent below 10; inactive means the rest.

Each compound was assayed on U251 CNS (assay: NCI-60 one-dose screen, 48 h (100 = growth as untreated, 0 = no growth, -100 = all killed)). Conditions: 10 µM unless noted.
`COC(=O)c1cc(-c2ccc(C)cc2)n(C(=O)CSc2nc3sc(C(N)=O)c(C)c3c(=O)n2Cc2ccccc2)n1` was tested, and the growth was 102% (inactive).
With `COc1cccc(OC)c1OC(=O)c1ccccc1` the growth was 94.8% (inactive).
With `Oc1ccc2ccccc2c1C1NN=C(c2ccccc2)S1` (centres undefined) the growth was 19.4% (inactive).
For `CCCCC/C=C\C/C=C/CCCCCCCCNC(=O)Nc1ccc([N+](=O)[O-])cc1`, the growth was 51.3% (inactive).
For `Clc1ccc(Nc2ccnc(N3CCN(c4ccnc5cc(Cl)ccc45)CC3)n2)cc1`, the growth was 51.9% (inactive).
With `Cc1ccc(S(=O)(=O)N(c2ccc(Cl)cc2)c2ccc(Br)cc2C(=O)O)cc1` the growth was 95.8% (inactive).
For `CCN1CCN(C(=S)SCC(=O)Nc2nc3ccc(OC)cc3s2)CC1`, the growth was 102% (inactive).
With `Cn1c2ccccc2c2nn(Cc3ccccc3)c(=O)nc21` the growth was 106% (inactive).
`Clc1ccc2c(N3CCN(c4ccnc(NC5CCCCC5)n4)CC3)ccnc2c1` was tested, and the growth was 40.4% (inactive).
`Cn1c2ccccc2c2nn(C(=O)c3ccccc3)c(=O)nc21` was tested, and the growth was 112% (inactive).
With `COc1ccc(OC2=C(C#N)C(=N)N3c4ccccc4Sc4ccccc4C3N2)cc1` (centres undefined) the growth was 105% (inactive).
For `NC(=S)N/N=C1\c2ccccc2-c2c(F)c(F)c(F)c(F)c21`, the growth was 63.9% (inactive).
For `NC(=O)c1cc(I)ccc1NC(=O)COc1ccc(Cl)cc1Cl`, the growth was 89.5% (inactive).
In the case of `CCC12CCC3c4ccc(O)cc4CCC3C1CC(O)C2O` (centres undefined), the growth is reported as 56.5% (inactive).
`C=C(C)COC(=O)c1ccccc1C(=O)OCC1(C)CO1` (centres undefined) was tested, and the growth was 102% (inactive).
`COc1ccc(NC(=O)COc2ccccc2)c(C(N)=O)c1` was tested, and the growth was 9.36% (active).
For `O=c1nc(NO)[nH]c(=O)n1Cc1ccc(F)cc1`, the growth was 98.6% (inactive).
`NC(=O)c1cc(I)ccc1NC(=O)COc1ccccc1` was tested, and the growth was 13.5% (inactive).
With `O=C(Nc1ccccc1O)c1ccc(NS(=O)(=O)c2cccc3cccnc23)cc1` the growth was 46.5% (inactive).
With `CC(=O)OC[C@H](O)[C@@]1(O)CC[C@H]2[C@@H]3CCC4=CC(=O)CC[C@]4(C)[C@H]3[C@@H](O)C[C@@]21C` the growth was 111% (inactive).
With `COc1cc(NC(=O)COc2ccccc2)c(C(N)=O)cc1OC` the growth was 17.8% (inactive).
`COc1ccc(Nc2[nH]n(C3=Nc4ccccc4Sc4ccccc43)c(=O)c2C#N)cc1` was tested, and the growth was 67% (inactive).
For `COc1c(Cl)ccc2c(-c3nc4cc(Cl)c(F)cc4s3)cc(=O)oc12`, the growth was 99.1% (inactive).
For `CC(=O)Nc1ccc(S(=O)(=O)N/N=C\c2ccc(Cl)c(Cl)c2)cc1`, the growth was 95.5% (inactive).
`COc1ccc(/C=C(\C#N)c2ccc(OC)cc2)cc1` was tested, and the growth was 48.8% (inactive).
For `Clc1nc(-c2ccccn2)nc2sc3c(c12)CCCCCC3`, the growth was 97.2% (inactive).
`Cc1ccc(C(=O)Nc2ccccc2N)cc1` was tested, and the growth was 74.8% (inactive).
For `COc1cccc(OC(=O)c2ccccc2)c1OC(=O)c1ccccc1`, the growth was 49.2% (inactive).
With `COC(=O)c1ccc(C(=O)Nc2ccccc2N)cc1` the growth was 72.1% (inactive).
In the case of `CCSc1nnc2c3cc(Br)ccc3n(C)c2n1`, the growth is reported as 101% (inactive).
`N#CCCN1CCN(CCC#N)C1=S` was tested, and the growth was 101% (inactive).
In the case of `NC(=O)c1cc(Cl)ccc1NC(=O)COc1ccccc1`, the growth is reported as 39.7% (inactive).
For `CN1CCN(CCCn2c3c(sc4ncccc43)c(=O)n3nnc(-c4ccccc4)c23)CC1`, the growth was -80.8% (active).

What follows are compounds tested on PC-3 prostate in the same assay as above. Conditions: 10 µM unless noted.
`O=C1C(Cl)=C(NCCCN2CCOCC2)C(=O)c2ccccc21` was tested, and the growth was 79.6% (inactive).
For `COC(=O)c1cc(-c2ccc(C)cc2)n(C(=O)CSc2nc3sc(C(N)=O)c(C)c3c(=O)n2Cc2ccccc2)n1`, the growth was 86.1% (inactive).
With `Oc1ccc2ccccc2c1C1NN=C(c2ccccc2)S1` (centres undefined) the growth was 27.7% (inactive).
`CCCCC/C=C\C/C=C/CCCCCCCCNC(=O)Nc1ccc([N+](=O)[O-])cc1` was tested, and the growth was 16.3% (inactive).
In the case of `Clc1ccc(Nc2ccnc(N3CCN(c4ccnc5cc(Cl)ccc45)CC3)n2)cc1`, the growth is reported as 37.7% (inactive).
For `Cc1ccc(S(=O)(=O)N(c2ccc(Cl)cc2)c2ccc(Br)cc2C(=O)O)cc1`, the growth was 96.7% (inactive).
With `CCN1CCN(C(=S)SCC(=O)Nc2nc3ccc(OC)cc3s2)CC1` the growth was 82.9% (inactive).
In the case of `Cn1c2ccccc2c2nn(Cc3ccccc3)c(=O)nc21`, the growth is reported as 99.4% (inactive).
With `Clc1ccc2c(N3CCN(c4ccnc(NC5CCCCC5)n4)CC3)ccnc2c1` the growth was 36.7% (inactive).
For `Cn1c2ccccc2c2nn(C(=O)c3ccccc3)c(=O)nc21`, the growth was 92.4% (inactive).
With `COc1ccc(OC2=C(C#N)C(=N)N3c4ccccc4Sc4ccccc4C3N2)cc1` (centres undefined) the growth was 88.9% (inactive).
For `NC(=S)N/N=C1\c2ccccc2-c2c(F)c(F)c(F)c(F)c21`, the growth was 80.3% (inactive).
With `NC(=O)c1cc(I)ccc1NC(=O)COc1ccc(Cl)cc1Cl` the growth was 86.4% (inactive).
In the case of `CCC12CCC3c4ccc(O)cc4CCC3C1CC(O)C2O` (centres undefined), the growth is reported as 85.5% (inactive).
`O=C1NC(=O)C(CSc2ccccc2)(c2ccccc2)N1` (centres undefined) was tested, and the growth was 88.9% (inactive).
In the case of `C=C(C)COC(=O)c1ccccc1C(=O)OCC1(C)CO1` (centres undefined), the growth is reported as 104% (inactive).
`COc1ccc(NC(=O)COc2ccccc2)c(C(N)=O)c1` was tested, and the growth was 39.9% (inactive).
`O=c1nc(NO)[nH]c(=O)n1Cc1ccc(F)cc1` was tested, and the growth was 94.1% (inactive).
In the case of `NC(=O)c1cc(I)ccc1NC(=O)COc1ccccc1`, the growth is reported as 43.4% (inactive).
With `O=C(Nc1ccccc1O)c1ccc(NS(=O)(=O)c2cccc3cccnc23)cc1` the growth was 59% (inactive).
`CC(=O)OC[C@H](O)[C@@]1(O)CC[C@H]2[C@@H]3CCC4=CC(=O)CC[C@]4(C)[C@H]3[C@@H](O)C[C@@]21C` was tested, and the growth was 95.4% (inactive).
For `COc1cc(NC(=O)COc2ccccc2)c(C(N)=O)cc1OC`, the growth was 30.7% (inactive).
For `COc1ccc(Nc2[nH]n(C3=Nc4ccccc4Sc4ccccc43)c(=O)c2C#N)cc1`, the growth was 41.4% (inactive).
For `Cn1c2ccc(Cl)cc2c2nn(C(=O)c3ccccc3)c(=O)nc21`, the growth was 93.2% (inactive).
`CC(=O)Nc1ccc(S(=O)(=O)N/N=C\c2ccc(Cl)c(Cl)c2)cc1` was tested, and the growth was 83.6% (inactive).
For `COc1ccc(/C=C(\C#N)c2ccc(OC)cc2)cc1`, the growth was 73.7% (inactive).
With `CCCCNNC(=O)c1ccc(Br)cc1` the growth was 61.4% (inactive).
With `Clc1nc(-c2ccccn2)nc2sc3c(c12)CCCCCC3` the growth was 92.2% (inactive).
`Oc1ccccc1/C=N/Nc1nc2ccccc2s1` was tested, and the growth was 34.6% (inactive).
`COc1cccc(OC(=O)c2ccccc2)c1OC(=O)c1ccccc1` was tested, and the growth was 77% (inactive).
In the case of `COC(=O)c1ccc(C(=O)Nc2ccccc2N)cc1`, the growth is reported as 65.3% (inactive).
For `CCSc1nnc2c3cc(Br)ccc3n(C)c2n1`, the growth was 81% (inactive).
With `N#CCCN1CCN(CCC#N)C1=S` the growth was 99.6% (inactive).
In the case of `COC(=O)/C=C1/CCC2C3CCC4=CC(=O)C(Br)CC4(C)C3C(=O)CC12C` (centres undefined), the growth is reported as 53.5% (inactive).
For `NC(=O)c1cc(Cl)ccc1NC(=O)COc1ccccc1`, the growth was 47.3% (inactive).
For `CN1CCN(CCCn2c3c(sc4ncccc43)c(=O)n3nnc(-c4ccccc4)c23)CC1`, the growth was -3.82% (active).
